Laboratory results taken from PubChem BioAssay AID1159580 (chemical genetic matrix, 2015).
Where “and” joins values, the source holds several entries; their conditions need not be identical. Equal values may be shown once. In all, about 5,500 compounds went through this assay and about 2,000 (36%) were called active. Another 18% or so got no clear call; they are omitted. Rule as the data show it: active = normalized growth mostly below about 0.91 (no sharp cut-off); inconclusive = no clear call, values can overlap the other calls; inactive = mostly above about 0.92. The list shows a part of the results.

Assay: chemical genetic growth profiling, strain panel (AID 1159580);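 also: tested at 20 µM; growth read once vehicle control cultures reached saturation at 30 °C; 1 = growth at the plate median or of vehicle wells; lower values mean less growth of the strain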
Conditions: S. cerevisiae deletion strains, growth OD

Measured: normalized growth

COc1ccc([C@@H]2CC(=O)c3c(O)cc(O)cc3O2)cc1O
inactive: locus YAL013W, strain DEP1, hits give low values 1.03 | locus YAL021C, strain ccr4, hits give low values 0.976 | locus YAL026C, strain drs2, hits give low values 0.978 | locus YAL030W, strain snc1, hits give low values 0.982 | locus YBL061C, strain skt5, hits give low values 0.977 | locus YBR009C, strain hhf1, hits give low values 0.983 | locus YBR021W, strain FUR4, hits give low values 1 | locus YBR023C, strain chs3, hits give low values 0.976 | locus YBR171W, strain sec66, hits give low values 0.999 | locus YBR229C, strain ROT2, hits give low values 1 | locus YBR231C, strain swc5, hits give low values 0.989 | locus YBR279W, strain paf1, hits give low values 0.982 | locus YCL011C, strain gbp2, hits give low values 0.975 | locus YCL016C, strain dcc1, hits give low values 0.961 | locus YCL029C, strain bik1, hits give low values 1.02 | locus YCL061C, strain MRC1, hits give low values 0.978 | locus YCL069W, strain vba3, hits give low values 0.99 | locus YCR088W, strain abp1, hits give low values 0.977 | locus YDL005C, strain med2, hits give low values 0.978 | locus YDL035C, strain GPR1, hits give low values 0.971 | locus YDL040C, strain nat1, hits give low values 0.986 | locus YDL074C, strain BRE1, hits give low values 1 | locus YDL101C, strain DUN1, hits give low values 1.01 | locus YDL185W, strain tfp1, hits give low values 1.01 | locus YDL192W, strain arf1, hits give low values 1 | locus YDR001C, strain nth1, hits give low values 0.973 | locus YDR069C, strain doa4, hits give low values 0.983 | locus YDR101C, strain arx1, hits give low values 1.02 | locus YDR137W, strain rgp1, hits give low values 0.973 | locus YDR159W, strain sac3, hits give low values 0.995 | locus YDR162C, strain NBP2, hits give low values 0.999 | locus YDR195W, strain ref2 0.994 | locus YDR297W, strain sur2, hits give low values 0.976 | locus YDR318W, strain mcm21, hits give low values 0.993 | locus YDR334W, strain swr1, hits give low values 0.985 | locus YDR335W, strain msn5, hits give low values 0.975 | locus YDR388W, hits give low values 1 | locus YDR392W, strain spt3, hits give low values 0.862 | locus YDR502C, strain sam2, hits give low values 0.995 | locus YEL003W, strain gim4, hits give low values 0.976 | locus YEL037C, strain rad23, hits give low values 0.973 | locus YEL061C, strain CIN8 (second series), hits give low values 0.977 | locus YEL061C, strain CIN8, hits give low values 1 | locus YER015W, strain faa2, hits give low values 0.983 | locus YER016W, strain bim1, hits give low values 0.976 | locus YER110C, hits give low values 1.01 | locus YER111C, strain swi4, hits give low values 0.963 | locus YER155C, strain BEM2 (second series), hits give low values 0.926 | locus YER155C, strain BEM2, hits give low values 0.998 | locus YER167W, strain BCK2, hits give low values 1 | locus YFR010W, strain ubp6, hits give low values 0.972 | locus YGL078C, strain dbp3, hits give low values 1 | locus YGL086W, strain mad1, hits give low values 1.03 | locus YGL167C, strain pmr1, hits give low values 0.977 | locus YGL173C, strain kem1, hits give low values 0.978 | locus YGL227W, strain vid30, hits give low values 0.988 | locus YGL240W, strain doc1, hits give low values 0.989 | locus YGL248W, strain PDE1, hits give low values 1.01 | locus YGL253W, strain hxk2, hits give low values 0.961 | locus YGR078C, strain PAC10, hits give low values 1.02 | locus YGR135W, strain pre9, hits give low values 0.979 | locus YGR229C, strain SMI1, hits give low values 0.983 | locus YGR252W, strain gcn5, hits give low values 0.893 | locus YHR013C, strain ard1, hits give low values 0.955 | locus YHR027C, strain rpn1, hits give low values 0.994 | locus YHR030C, strain SLT2, hits give low values 1.01 and 1 | locus YHR079C, strain IRE1 (second series), hits give low values 1.01 | locus YHR079C, strain IRE1, hits give low values 1.01 | locus YHR094C, strain hxt1, hits give low values 1.01 | locus YHR129C, strain ARP1, hits give low values 1 | locus YHR142W, strain chs7, hits give low values 0.918 | locus YHR200W, strain rpn10, hits give low values 0.993 | locus YIL066C, strain RNR3, hits give low values 0.979 | locus YIL073C, strain SPO22, hits give low values 1.05 | locus YIL125W, strain kgd1, hits give low values 1.01 | locus YIR030C, strain dcg1, hits give low values 1.01 | locus YJL092W, strain hpr5, hits give low values 0.976 | locus YJL095W, strain BCK1 (second series), hits give low values 0.978 | locus YJL095W, strain BCK1, hits give low values 1.04 and 1 | locus YJL115W, strain asf1, hits give low values 0.984 | locus YJL129C, strain trk1, hits give low values 0.939 | locus YJL134W, strain LCB3, hits give low values 1 | locus YJL154C, strain vps35, hits give low values 0.98 | locus YJL164C, strain tpk1, hits give low values 0.972 | locus YJL166W, strain qcr8, hits give low values 0.969 | locus YJL168C, strain set2, hits give low values 1 | locus YJL187C, strain SWE1 (second series), hits give low values 1.02 | locus YJL187C, strain SWE1, hits give low values 0.981
